In PubChem BioAssay AID1159580 (chemical genetic matrix, 2015):
“And” between values parts separate entries of the source, which are not always exact repeats. Equal values may be shown once. In all, about 5,500 compounds went through this assay and about 2,000 (36%) were called active. Another 18% or so got no clear call; they are omitted. Rule as the data show it: active = normalized growth mostly below about 0.91 (no sharp cut-off); inconclusive = no clear call, values can overlap the other calls; inactive = mostly above about 0.92. Some of the results follow.

Assay: chemical genetic growth profiling, strain panel (AID 1159580);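 also: tested at 20 µM; growth read once vehicle control cultures reached saturation at 30 °C; 1 = growth at the plate median or of vehicle wells; lower values mean less growth of the strain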
Conditions: growth OD
[1] = S. cerevisiae deletion strains, locus YAL013W, strain DEP1, hits give low values
[2] = S. cerevisiae deletion strains, locus YAL040C, strain CLN3, hits give low values
[3] = S. cerevisiae deletion strains, locus YDR150W, strain NUM1, hits give low values
[4] = S. cerevisiae deletion strains, locus YDR363W, strain ESC2, hits give low values
[5] = S. cerevisiae deletion strains, locus YER002W, strain NOP16, hits give low values
[6] = S. cerevisiae deletion strains, locus YGR229C, strain SMI1, hits give low values
[7] = S. cerevisiae deletion strains, locus YMR307W, strain GAS1, hits give low values
[8] = S. cerevisiae deletion strains, locus YNL153C, strain GIM3, hits give low values
[9] = S. cerevisiae deletion strains, locus YNL175C, strain NOP13, hits give low values
[10] = S. cerevisiae deletion strains, locus YNL197C, strain WHI3, hits give low values
[11] = S. cerevisiae deletion strains, locus YNL224C, strain SQS1, hits give low values
[12] = S. cerevisiae deletion strains, locus YNL322C, strain KRE1, hits give low values
[13] = S. cerevisiae deletion strains, locus YOR083W, strain WHI5 (second series), hits give low values

Measured: normalized growth

NC(=Nc1ccccc1)NC(=O)c1nc(Cl)c(N)nc1N
inactive: [1] 0.975 | [2] 0.997 | S. cerevisiae deletion strains, locus YCL061C, strain MRC1 (second series), hits give low values 1 | [3] 0.999 | [4] 0.973 | [5] 0.991 | [6] 1 | [7] 0.993 | [8] 0.986 | [9] 1.01 | [10] 1.01 | [11] 1 | [12] 0.992 | [13] 1

NC(N)=NC(=O)c1nc(Cl)c(N2CCCCCC2)nc1N
active: S. cerevisiae deletion strains, locus YOL012C, strain htz1 2.1 [resistant]
inactive: [1] 1.01 and 0.962 | [2] 1.09 | S. cerevisiae deletion strains, locus YBR021W, strain FUR4, hits give low values 1.02 | S. cerevisiae deletion strains, locus YBR229C, strain ROT2, hits give low values 1.01 | S. cerevisiae deletion strains, locus YCL029C, strain bik1, hits give low values 1.01 | S. cerevisiae deletion strains, locus YDL035C, strain GPR1, hits give low values 1 | S. cerevisiae deletion strains, locus YDL074C, strain BRE1, hits give low values 0.989 | S. cerevisiae deletion strains, locus YDL101C, strain DUN1, hits give low values 1.02 | S. cerevisiae deletion strains, locus YDL134C, strain PPH21, hits give low values 1.01 | S. cerevisiae deletion strains, locus YDL185W, strain tfp1, hits give low values 1.02 | S. cerevisiae deletion strains, locus YDL192W, strain arf1, hits give low values 1.01 | S. cerevisiae deletion strains, locus YDR101C, strain arx1, hits give low values 1 | [3] 1.01 | S. cerevisiae deletion strains, locus YDR162C, strain NBP2, hits give low values 1.03 | S. cerevisiae deletion strains, locus YDR318W, strain mcm21, hits give low values 1.01 | [4] 0.986 | S. cerevisiae deletion strains, locus YDR388W, hits give low values 1.01 | S. cerevisiae deletion strains, locus YDR502C, strain sam2, hits give low values 1.01 | S. cerevisiae deletion strains, locus YEL061C, strain CIN8, hits give low values 1.01 | [5] 1.02 | S. cerevisiae deletion strains, locus YER110C, hits give low values 1 | S. cerevisiae deletion strains, locus YER155C, strain BEM2, hits give low values 1.01 | S. cerevisiae deletion strains, locus YER167W, strain BCK2, hits give low values 1 | S. cerevisiae deletion strains, locus YGL078C, strain dbp3, hits give low values 1.02 | S. cerevisiae deletion strains, locus YGL086W, strain mad1, hits give low values 0.998 | S. cerevisiae deletion strains, locus YGL248W, strain PDE1, hits give low values 1.01 | S. cerevisiae deletion strains, locus YGR078C, strain PAC10, hits give low values 0.991 | S. cerevisiae deletion strains, locus YGR135W, strain pre9, hits give low values 0.995 | [6] 1.01 and 0.996 | S. cerevisiae deletion strains, locus YGR252W, strain gcn5, hits give low values 0.853 | S. cerevisiae deletion strains, locus YHR030C, strain SLT2, hits give low values 1.01 and 1.06 | S. cerevisiae deletion strains, locus YHR079C, strain IRE1 (second series), hits give low values 1.02 | S. cerevisiae deletion strains, locus YHR079C, strain IRE1, hits give low values 1.06 | S. cerevisiae deletion strains, locus YHR094C, strain hxt1, hits give low values 1.01 | S. cerevisiae deletion strains, locus YHR129C, strain ARP1, hits give low values 1 | S. cerevisiae deletion strains, locus YHR200W, strain rpn10, hits give low values 1.02 | S. cerevisiae deletion strains, locus YIL066C, strain RNR3, hits give low values 1.02 | S. cerevisiae deletion strains, locus YIL073C, strain SPO22, hits give low values 1.08 | S. cerevisiae deletion strains, locus YIL125W, strain kgd1, hits give low values 1.01 | S. cerevisiae deletion strains, locus YIR030C, strain dcg1, hits give low values 1.02 | S. cerevisiae deletion strains, locus YJL095W, strain BCK1, hits give low values 0.986 and 1.06 | S. cerevisiae deletion strains, locus YJL134W, strain LCB3, hits give low values 1.01 | S. cerevisiae deletion strains, locus YJL168C, strain set2, hits give low values 1.02 | S. cerevisiae deletion strains, locus YJL187C, strain SWE1 (second series), hits give low values 1.02 | S. cerevisiae deletion strains, locus YJR043C, strain POL32, hits give low values 0.982 | S. cerevisiae deletion strains, locus YJR066W, strain TOR1, hits give low values 1.02 | S. cerevisiae deletion strains, locus YJR075W, strain HOC1, hits give low values 0.988 | S. cerevisiae deletion strains, locus YKL009W, strain mrt4, hits give low values 0.999 | S. cerevisiae deletion strains, locus YKL068W, hits give low values 1.01 | S. cerevisiae deletion strains, locus YKL085W, strain MDH1 (second series), hits give low values 1.01 | S. cerevisiae deletion strains, locus YKL085W, strain MDH1, hits give low values 1.01 | S. cerevisiae deletion strains, locus YKL190W, strain CNB1, hits give low values 1.01 | S. cerevisiae deletion strains, locus YKR001C, strain vps1, hits give low values 1.02 | S. cerevisiae deletion strains, locus YLR039C, strain RIC1, hits give low values 1.14 | S. cerevisiae deletion strains, locus YLR058C, strain SHM2, hits give low values 1.02 | S. cerevisiae deletion strains, locus YLR102C, strain apc9, hits give low values 1.01 | S. cerevisiae deletion strains, locus YLR113W, strain HOG1, hits give low values 0.973 | S. cerevisiae deletion strains, locus YLR262C, strain YPT6, hits give low values 1.16 | S. cerevisiae deletion strains, locus YLR268W, strain sec22, hits give low values 1.02 | S. cerevisiae deletion strains, locus YLR330W, strain CHS5, hits give low values 1.02 | S. cerevisiae deletion strains, locus YLR342W, strain FKS1 (second series), hits give low values 0.887 | S. cerevisiae deletion strains, locus YLR371W, strain rom2, hits give low values 1.03 | S. cerevisiae deletion strains, locus YLR418C, strain cdc73, hits give low values 0.91 | S. cerevisiae deletion strains, locus YML016C, strain PPZ1, hits give low values 1.01 | S. cerevisiae deletion strains, locus YML032C, strain rad52, hits give low values 1.01 | S. cerevisiae deletion strains, locus YML124C, strain tub3, hits give low values 1.01 | S. cerevisiae deletion strains, locus YMR078C, strain ctf18, hits give low values 1.01 | S. cerevisiae deletion strains, locus YMR223W, strain ubp8, hits give low values 0.999 | S. cerevisiae deletion strains, locus YMR263W, strain SAP30, hits give low values 1.01 and 0.995 | [7] 0.88 | S. cerevisiae deletion strains, locus YNL067W, strain RPL9B, hits give low values 1 | S. cerevisiae deletion strains, locus YNL128W, strain TEP1, hits give low values 1.02 | [8] 1.01 and 0.97 | [9] 1.03 | S. cerevisiae deletion strains, locus YNL183C, strain NPR1, hits give low values 1.02 | [10] 1.07 | [11] 1.01 | S. cerevisiae deletion strains, locus YNL233W, strain BNI4, hits give low values 1 | S. cerevisiae deletion strains, locus YNL250W, strain rad50, hits give low values 1.01 | S. cerevisiae deletion strains, locus YNL271C, strain bni1, hits give low values 1.02 | S. cerevisiae deletion strains, locus YNL298W, strain CLA4, hits give low values 1 | S. cerevisiae deletion strains, locus YNL307C, strain MCK1, hits give low values 0.989 | [12] 1.01 | S. cerevisiae deletion strains, locus YNR052C, strain pop2, hits give low values 1.02 | S. cerevisiae deletion strains, locus YOL006C, strain TOP1, hits give low values 0.995 | S. cerevisiae deletion strains, locus YOL147C, strain pex11, hits give low values 1 | S. cerevisiae deletion strains, locus YOR061W, strain CKA2, hits give low values 1.01 | S. cerevisiae deletion strains, locus YOR069W, strain VPS5, hits give low values 1.01 | [13] 0.979 | S. cerevisiae deletion strains, locus YOR136W, strain idh2, hits give low values 1.02 | S. cerevisiae deletion strains, locus YOR144C, strain elg1, hits give low values 1.01 | S. cerevisiae deletion strains, locus YOR184W, strain ser1, hits give low values 1.02 | S. cerevisiae deletion strains, locus YOR231W, strain MKK1, hits give low values 1.02 | S. cerevisiae deletion strains, locus YOR316C, strain cot1, hits give low values 1.01 | S. cerevisiae deletion strains, locus YPL055C, strain LGE1, hits give low values 1.01 and 0.902 | S. cerevisiae deletion strains, locus YPL241C, strain CIN2, hits give low values 1.01 | S. cerevisiae deletion strains, locus YPL256C, strain CLN2, hits give low values 1.09 | S. cerevisiae deletion strains, locus YPR119W, strain clb2, hits give low values 1.01 | S. cerevisiae deletion strains, locus YPR141C, strain kar3, hits give low values 1.02 | S. cerevisiae deletion strains, locus YPR163C, strain tif3, hits give low values 1.02 | S. cerevisiae deletion strains, locus YPR167C, strain met16, hits give low values 1.01 | S. cerevisiae deletion strains, strain wtn01, hits give low values 1.01 | S. cerevisiae strains, strain wild type, hits give low values 1.01
